# PubChem BioAssay AID2073 (Sanford-Burnham Center for Chemical Genomics, 2009)
# About 570 (0.2%) of roughly 290,000 compounds were called active. About 1% were inconclusive and are not listed. Rule as the data show it: active = inhibition mostly above about 51% (no sharp cut-off); inconclusive = no clear call, values can overlap the other calls; inactive = mostly below about 53%. The full list was thinned out, with actives kept by preference.
# Molecular target: Voltage-dependent N-type calcium channel subunit alpha-1B (Homo sapiens) (UniProt Q00975)
# Sequence (Q00975 whole entry, looked up): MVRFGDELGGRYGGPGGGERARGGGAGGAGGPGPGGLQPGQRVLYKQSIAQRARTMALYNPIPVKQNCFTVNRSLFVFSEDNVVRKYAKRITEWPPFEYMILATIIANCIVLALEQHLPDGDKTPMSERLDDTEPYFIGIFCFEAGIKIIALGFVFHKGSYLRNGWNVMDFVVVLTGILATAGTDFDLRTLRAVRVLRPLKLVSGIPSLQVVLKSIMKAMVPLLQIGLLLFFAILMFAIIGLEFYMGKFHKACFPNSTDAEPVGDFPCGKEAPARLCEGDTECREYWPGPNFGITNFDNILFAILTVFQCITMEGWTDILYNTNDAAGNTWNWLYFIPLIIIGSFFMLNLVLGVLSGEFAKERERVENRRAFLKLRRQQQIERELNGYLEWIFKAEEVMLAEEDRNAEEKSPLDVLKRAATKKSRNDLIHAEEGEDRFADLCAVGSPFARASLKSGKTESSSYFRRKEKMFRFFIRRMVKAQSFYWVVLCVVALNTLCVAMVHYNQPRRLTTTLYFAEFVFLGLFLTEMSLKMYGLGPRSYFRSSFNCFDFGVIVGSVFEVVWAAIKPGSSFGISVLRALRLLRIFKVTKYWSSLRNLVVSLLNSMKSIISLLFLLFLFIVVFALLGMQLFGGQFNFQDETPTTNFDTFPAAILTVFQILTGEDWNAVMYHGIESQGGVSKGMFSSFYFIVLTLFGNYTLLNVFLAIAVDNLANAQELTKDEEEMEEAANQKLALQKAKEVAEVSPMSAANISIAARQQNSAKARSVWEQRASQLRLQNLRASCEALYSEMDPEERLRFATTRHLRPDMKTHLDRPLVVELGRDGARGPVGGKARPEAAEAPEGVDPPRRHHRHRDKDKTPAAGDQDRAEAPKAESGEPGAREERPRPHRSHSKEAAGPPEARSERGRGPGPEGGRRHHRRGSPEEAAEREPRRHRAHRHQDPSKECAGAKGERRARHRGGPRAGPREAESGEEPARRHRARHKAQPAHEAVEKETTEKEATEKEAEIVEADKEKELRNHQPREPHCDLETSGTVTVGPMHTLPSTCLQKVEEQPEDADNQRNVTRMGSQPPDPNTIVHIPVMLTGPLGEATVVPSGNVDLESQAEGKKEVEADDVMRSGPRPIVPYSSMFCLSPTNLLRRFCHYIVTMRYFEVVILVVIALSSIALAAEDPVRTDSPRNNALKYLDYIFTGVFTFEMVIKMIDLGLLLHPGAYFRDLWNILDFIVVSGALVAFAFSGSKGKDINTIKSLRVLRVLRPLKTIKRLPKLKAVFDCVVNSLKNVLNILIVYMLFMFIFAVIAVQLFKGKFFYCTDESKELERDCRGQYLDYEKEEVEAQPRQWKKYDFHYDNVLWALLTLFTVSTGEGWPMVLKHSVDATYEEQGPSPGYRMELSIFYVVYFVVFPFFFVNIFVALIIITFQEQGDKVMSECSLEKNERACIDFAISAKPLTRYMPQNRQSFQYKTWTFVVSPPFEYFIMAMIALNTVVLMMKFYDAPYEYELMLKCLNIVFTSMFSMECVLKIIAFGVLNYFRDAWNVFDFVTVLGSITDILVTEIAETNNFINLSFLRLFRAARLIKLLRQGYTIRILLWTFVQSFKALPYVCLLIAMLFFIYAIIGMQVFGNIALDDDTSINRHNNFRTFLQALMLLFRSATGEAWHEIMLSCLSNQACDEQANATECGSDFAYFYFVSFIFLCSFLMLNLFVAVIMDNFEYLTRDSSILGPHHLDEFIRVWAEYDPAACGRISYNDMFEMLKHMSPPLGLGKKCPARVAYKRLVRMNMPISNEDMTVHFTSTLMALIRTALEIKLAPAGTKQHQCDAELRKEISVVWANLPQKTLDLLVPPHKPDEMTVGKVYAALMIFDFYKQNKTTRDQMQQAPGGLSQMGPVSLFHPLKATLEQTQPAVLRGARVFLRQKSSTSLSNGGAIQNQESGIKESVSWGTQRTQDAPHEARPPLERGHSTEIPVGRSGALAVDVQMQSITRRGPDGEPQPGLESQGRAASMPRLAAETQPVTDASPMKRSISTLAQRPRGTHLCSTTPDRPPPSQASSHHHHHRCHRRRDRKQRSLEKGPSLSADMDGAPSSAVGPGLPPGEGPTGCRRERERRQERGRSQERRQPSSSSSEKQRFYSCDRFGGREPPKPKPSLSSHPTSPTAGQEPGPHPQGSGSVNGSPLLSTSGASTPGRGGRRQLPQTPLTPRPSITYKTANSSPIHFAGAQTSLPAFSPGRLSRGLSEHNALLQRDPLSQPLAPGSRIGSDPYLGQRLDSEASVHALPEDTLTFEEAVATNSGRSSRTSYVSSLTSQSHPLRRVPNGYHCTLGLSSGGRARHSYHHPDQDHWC
# Experiment: disruptors of CaV2.2 binding to Mint1 – biochemical, HTRF (AID 2073)
# Details: HTRF protein-protein interaction, Mint1-CaV2.2, at 20 µM, stronger effect = higher value
SMILES,inhibition,inhibition (measured here: average of repeat tests)
O=S(=O)(Cc1ccccc1)N1CCN(c2ncccn2)CC1,7.7% (inactive),–
COc1ccc(-c2cc(-c3ccccc3)nc(=O)[nH]2)cc1,0.5% (inactive),–
COCCn1c(SCc2cccnc2)nnc1-c1c[nH]c2ccccc12,-0.4% (inactive),–
CN(CCN1CCc2ccccc2C1)Cc1nc(-c2ccc3c(c2)OCO3)no1,2.5% (inactive),–
COc1ccc(-c2nnc(SCC(=O)NCc3cccs3)n2C(C)C)cc1,-14.7% (inactive),–
CC1(C)CC(NC(=O)c2ccccc2C(=O)NC2CC(C)(C)NC(C)(C)C2)CC(C)(C)N1,32.5% (inactive),–
O=C(COC(=O)c1cnccn1)Nc1ccc(Cl)cc1,3.8% (inactive),–
CNC(=S)Nc1ccc(Nc2ccccc2)cc1,-5.3% (inactive),–
CSc1nc(-c2ccco2)cc(-c2ccccc2)c1C#N,15.4% (inactive),–
Cc1ccccc1NC(=S)NCc1cccs1,5.6% (inactive),–
O=c1oc2c(CN3CCN(CCO)CC3)c(O)ccc2cc1-c1ccccn1,30.4% (inactive),–
N=C1S/C(=C\c2ccc(-c3ccccc3C(=O)O)o2)C(=O)N1c1ccc2c(c1)OCO2,17.7% (inactive),–
O=C(O)c1ccc(-n2c(=O)c3ccccc3c3ccccc3c2=O)cc1,-2.9% (inactive),–
N#CCCN1CCCN(CCC#N)CCN(CCC#N)CCCN(CCC#N)CC1,-13.6% (inactive),–
CCn1cc(C(=O)O)c(=O)c2cc(F)c(N3CCN(C(=S)NC(=O)c4ccccc4)CC3)cc21,-5.6% (inactive),–
CS(=O)(=O)C1=NSC2=NC(=O)/C(=C\c3cccn3-c3ccc(Cl)cc3)C(=N)N21,24.5% (inactive),–
O=c1cc(/N=C/c2coc3c(ccc4ccccc43)c2=O)[nH]c(=S)[nH]1,52.9% (active),–
Oc1ccc(N=C/C=C/c2ccc(Br)cc2)cc1-c1nc2ccccc2s1,62.9% (active),–
O=C(c1cccc(C(=O)N(c2ccccn2)C2CCCCC2)c1)N(c1ccccn1)C1CCCCC1,-10.9% (inactive),–
Cc1ccccc1OCC(=O)OC(C(=O)c1ccccc1)c1ccccc1 (stereo not drawn),12.2% (inactive),–
Cc1cc(-c2csc(NC(=O)c3ccc(C#N)cc3)n2)c(C)n1Cc1ccccc1,31.3% (inactive),–
COc1ccc(CN(C(=O)c2cc(=O)c3cc(C)cc(C)c3o2)C2CCS(=O)(=O)C2)cc1 (stereo not drawn),0% (inactive),–
CC(C)CCN(C)C1CCN(S(=O)(=O)c2cccc(C(F)(F)F)c2)CC1,12.2% (inactive),–
CCCN1C(=O)/C(=C\C=C2/Sc3ccccc3N2CCO)SC1=S,26.3% (inactive),–
CC(NC(=O)c1cc(Br)ccc1Br)c1ccccc1 (stereo not drawn),15.9% (inactive),–

SMILES,inhibition,inhibition (measured here: average of repeat tests)
CCN1CCCC1CNC(=O)c1cc2c(C)nc3ccccc3c2o1 (stereo not drawn),5.2% (inactive),–
O=C(c1ccc(COc2ccc(F)cc2)o1)n1cc(Br)cn1,8% (inactive),–
O=C(c1csc2c1CCCC2)N1CCN(c2ccccc2)CC1,-0.9% (inactive),–
COc1ccc(N2CCN(CCNC(=O)Nc3cccc(C)c3C)CC2)cc1,0.6% (inactive),–
Nc1ccc(-c2nc3ccccc3[nH]2)cc1,5.5% (inactive),–
CCCC(=O)N(Cc1cc(=O)[nH]c2ccccc12)c1ccc(C)cc1,14.9% (inactive),–
COc1ccc(Nc2c(-c3ccc(OC)cc3)nc3cnccn23)cc1,-9.1% (inactive),–
O=C(N/N=C/c1ccc([N+](=O)[O-])o1)c1cn(-c2ccccc2)nc1-c1ccc(Cl)cc1,67.5% (active),–
Cc1ccc(S(=O)(=O)N2CCN(CCNC(=O)C(=O)NCc3ccccc3)CC2)cc1,-2.1% (inactive),–
Cc1ccc(CSc2nnc(SCC(=O)N/N=C/c3c[nH]c4ccccc34)s2)cc1,59.7% (active),–
O=[N+]([O-])c1ccc(Nc2nc(NCCO)nc(N3CCCC3)n2)cc1,5.1% (inactive),–
O=C(Cc1n[nH]c(=O)c2ccccc12)NC(c1ccccc1)c1ccccc1,1.8% (inactive),–
O=C1c2ccccc2C(=O)N1c1ccc(-c2nc3ccccc3o2)cc1,67.9% (active),–
COc1ccc(NC(=S)Nc2cccc3cnccc23)cc1,77.7% (active),–
CCCOC(=O)/C(=C\C=C\c1ccco1)NC(=O)c1ccccc1,66.6% (active),–
O=C(/C=C/c1ccco1)c1ccc(NC(=O)C23CC4CC(CC(C4)C2)C3)cc1,67.9% (active),–
NNC(=O)c1oc2nc(-c3cccs3)cc(-c3ccco3)c2c1N,51.7% (active),–
COc1cc(/C=C(/C#N)c2nc(-c3cc4ccccc4oc3=O)cs2)cc([N+](=O)[O-])c1O,80.7% (active),–
O=C1NC(=S)S/C1=C/c1ccc(N2CCOCC2)o1,32.5% (inactive),–
Cc1cc(C)c2c(c1)NC(c1cc3c(cc1Br)OCO3)C1CC=CC21 (stereo not drawn),12.6% (inactive),–
CCOc1cccc2sc(Nc3nc4ccc(NC(C)=O)cc4s3)nc12,28.4% (inactive),–
CCc1nnc(NS(=O)(=O)c2ccc(NCc3cc(Br)ccc3O)cc2)s1,-6.2% (inactive),–
O=C(/C=C/c1ccco1)NCC1COc2ccccc2O1 (stereo not drawn),11% (inactive),–
CCCCc1nc2sc3c(=O)n(N)cnc3c2c2c1CCCC2,8.9% (inactive),–
Cc1c(Cl)cccc1NS(=O)(=O)c1ccc2c(c1)C1C=CCC1C(c1ccc(C(=O)O)cc1)N2 (stereo not drawn),61% (inactive),29.1%

SMILES,inhibition,inhibition (measured here: average of repeat tests)
CCOC(=O)C1=C(Cc2ccc(OC)cc2)C(=O)c2ccccc2C1=O,61.9% (active),–
Cc1cc(=O)cc(C)n1-c1ccc(Cl)cc1,7.3% (inactive),–
CCc1cc(C(=O)N2CCCC(C(=O)c3ccc(C(F)(F)F)cc3)C2)n(C)n1 (stereo not drawn),5.5% (inactive),–
CCc1c(C(C)S(=O)(=O)c2ccccc2)[nH]c(=O)n1CC (stereo not drawn),-7.8% (inactive),–
COc1ccccc1-c1nnc(SCC(=O)NCc2cccs2)n1N,-0.4% (inactive),–
O=C(Nn1cnnc1)c1csc2ccccc12,-11.1% (inactive),–
O=C(Nc1cccc(S(=O)(=O)NC2=NCCC2)c1)c1cc(-c2ccco2)nc2ccccc12,61.9% (active),–
COc1ccc(/C=C/c2ccc3c(Br)ccc(O)c3n2)cc1,32.5% (inactive),–
CCCCCCc1nc(C(N)=O)c2[nH]c(=O)n(-c3ccccc3F)c2n1,10.4% (inactive),–
COc1ccccc1CNc1cc(CSc2ccc(Cl)cc2)nc(C)n1,-1.5% (inactive),–
O=C(N/N=C/c1ccc([N+](=O)[O-])o1)c1cc(-c2ccncc2)nc2ccccc12,20.1% (inactive),–
COC(=O)c1cc(O)c(O)c(O)c1,-68.3% (inactive),–
COCCn1c(SCC(=O)Nc2ccc(NC(C)=O)cc2)nc2ccccc2c1=O,-7.5% (inactive),–
CNC(=O)COC(=O)c1cc(-c2ccco2)nc2ccccc12,66.4% (active),–
Cc1ccc(-n2cccc2/C=C2/C(=N)N3C(=NC2=O)SN=C3S(C)(=O)=O)cc1Cl,29.3% (inactive),–
O=C(CCNC(=O)N1CCn2c1nc1ccccc12)NCc1ccccc1,-1.3% (inactive),–
CC(C)C(C(=O)O)N1C(=O)/C(=C/C=C/c2ccco2)SC1=S (stereo not drawn),49.5% (inactive),–
CC(=O)Nc1ccc2c(c1)nc1n2CCN(C2CCCCC2)C1,30.1% (inactive),–
CCOc1ccc(N2C(=O)CN(C)C2=S)cc1,-2% (inactive),–
CCCCCCc1ccc(N2C[C@H](CCCCC)[C@@H](CC(=O)NCc3ccc(OC)cc3)C2=O)cc1,10.1% (inactive),–
Fc1cccc(Cl)c1CNc1ccc(N2CCCC2)cc1,54% (active),–
COc1ccc(CCNCC(=O)Nc2c(C)cc(C)cc2C)cc1OC,-6.8% (inactive),–
O=C(Nc1ccc(S(=O)(=O)Nc2nccs2)cc1)c1cccc(N2C(=O)c3ccccc3C2=O)c1,49.1% (inactive),–
Cc1[nH]n(-c2ccccc2)c(=S)c1C=Nc1cccc([N+](=O)[O-])c1,34.3% (inactive),–
O=c1c(Cl)nc2cc(Cl)ccc2n1CCNc1ncc(C(F)(F)F)cc1Cl,-81.2% (inactive),–

SMILES,inhibition,inhibition (measured here: average of repeat tests)
O=C(Nc1ccc(N2CCOCC2)cc1Cl)C1CCN(C(=O)OCc2ccccc2)CC1,-2.8% (inactive),–
CCCn1c(SCC(=O)N2c3ccc(F)cc3CCC2C)nnc1-c1ccccn1 (stereo not drawn),7% (inactive),–
Nc1nnnn1/N=C/c1ccccc1OCc1ccc(Cl)cc1,0.5% (inactive),–
CCCN1Cc2cccc(C(=O)NC(CC(=O)OCC)c3ccc(OC(C)C)cc3)c2C1=O (stereo not drawn),-3.9% (inactive),–
Cc1cccc(C)c1-n1c(C)nn(CC2CC2)c1=O,-5.7% (inactive),–
Cc1ccc(NC(=O)NC(=O)CSc2nnnn2C)c(C)c1,-7.8% (inactive),–
CC(C)CC(NC(=O)c1ccccc1)C(=O)N/N=C/c1ccco1 (stereo not drawn),3.7% (inactive),–
CCn1cc(C(=O)O)c(=O)c2cc(F)c(N/N=C/c3ccccc3)cc21,6.4% (inactive),–
COc1cccc2[nH]c3ccccc3c(=O)c12,30.8% (inactive),–
O=C(Nc1ccc(Cl)cc1)N1CCOC12CCCCC2,-2.6% (inactive),–
COc1ccc(C(=O)NCCCOc2cccc(NC(C)=O)c2)cc1,21.8% (inactive),–
O=C1N=C(N2CCN(c3ccccc3)CC2)S/C1=C/c1ccco1,-5% (inactive),–
COc1ccc(C2=CC(c3c(C)nn(-c4ccccc4)c3Cl)n3nnnc3N2)cc1OC (stereo not drawn),24.3% (inactive),–
O=C(Nc1ccc(Cl)cc1)Nc1nnc(-c2ccncc2)s1,14.4% (inactive),–
Oc1ccccc1Cn1nnc2ccccc21,7.1% (inactive),–
CC(C)Cn1c(N)c(C(=O)COC(=O)c2cc(-c3ccco3)nc3ccccc23)c(=O)n(C)c1=O,19.7% (inactive),–
O=C(COC(=O)c1ccc(O)cc1)Nc1cccc(S(=O)(=O)NC2=NCCCCC2)c1,-9.8% (inactive),–
O=[N+]([O-])c1ccc(/C=N\NS(=O)(=O)c2ccc(F)cc2)o1,-7% (inactive),–
Cc1ccc(C(=O)NCCc2nnc3ccc(SCC(=O)Nc4c(C)cc(C)cc4C)nn23)cc1,8.7% (inactive),–
COc1cc(/C=N/NC(=O)c2ccncc2)ccc1OC(C)=O,11.8% (inactive),–
O=C(NCCc1c[nH]c2ccccc12)C(F)(F)C(F)F,-6.3% (inactive),–
O=C(Nc1ccc2c(c1)nc1n2CCN(C2CCCCC2)C1)c1ccco1,57.2% (active),–
